Compound activity from PubChem.
RecA splice inh – blocks M. tuberculosis RecA intein splicing; inhibition, % (no concentration beside the values); 0.75% of 290,000 active; cell-free RecA intein splicing, fluorescence; AID 2221; in the data active = inhibition above about 30%;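 also: 0% = vehicle wells and 100% = reference inhibitor control wells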
Vc quorum ag – induces V. cholerae light production without autoinducers; V. cholerae BH1578 lux reporter, luminescence, 6 h; activation, % at 18.7 µM; 0.16% of 350,000 active; AID 588436; in the data active = activation mostly above about 9.7%, no sharp cut-off
Rv3671c inh – inhibitors of M. tuberculosis serine protease Rv3671c. 0.048% of 320,000 active. AID 2606. inhibition, % at 5.96 µM. P9WHR9; in the data active = inhibition above about 38%;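 also: extracellular domain of Rv3671c used as enzyme; 0% = enzyme with DMSO and 100% = no enzyme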
GDH-TPI counter – GDH-TPI coupled enzyme inhibition counter-screen. 1.2% of 360,000 active. GDH-TPI coupled enzyme counterscreen, NADH absorbance. inhibition, % at 4.8 µM; in the data active = inhibition above about 30%;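 also: 0% = DMSO wells and 100% = wells lacking the enzyme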
Mtb UGM inh – blocks M. tuberculosis UGM enzyme; 0.06% of 320,000 active; purified UGM, fluorescence polarization probe displacement; inhibition, % at 10 µM; P9WIQ1; in the data active = inhibition above about 10%, passing the limit was not always enough
Mtb FBA inh – inhibits M. tuberculosis FBA enzyme; purified M. tuberculosis FBA, fluorescence read-out; inhibition, % at 1 µM; 2.3% of 360,000 active; AID 588726; in the data active = inhibition above about 27%;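 also: 0% = vehicle and 100% = reference inhibitor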
Target sequence (P9WQA3 whole entry, looked up): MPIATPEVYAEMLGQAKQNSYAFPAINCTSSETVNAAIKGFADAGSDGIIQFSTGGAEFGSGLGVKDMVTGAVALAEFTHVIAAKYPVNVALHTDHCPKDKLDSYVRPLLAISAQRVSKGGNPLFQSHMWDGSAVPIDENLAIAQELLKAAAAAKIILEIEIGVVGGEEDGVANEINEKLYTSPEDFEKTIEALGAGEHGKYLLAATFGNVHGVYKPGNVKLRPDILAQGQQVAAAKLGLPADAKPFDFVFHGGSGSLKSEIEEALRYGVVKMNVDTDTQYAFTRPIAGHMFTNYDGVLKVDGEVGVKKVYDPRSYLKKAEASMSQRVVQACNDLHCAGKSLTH
Starred values were filed as active, the others as inactive; i = inactive; . = no result given; + = active, no number. Hits are enriched below; roughly 4.1% of the tested compounds scored in any of these assays.

SMILES	RecA splice inh	Vc quorum ag	Rv3671c inh	GDH-TPI counter	Mtb UGM inh	Mtb FBA inh
CCOC(=O)c1ccccc1NS(=O)(=O)c1ccc(OCC)cc1	9.9	-0.3	-5.3	-3.6	0.1	0.9
C(=C\c1ccccc1)/C=N/Nc1nc(N2CCOCC2)nc(N2CCOCC2)n1	-3.0	i	-0.2	47.1*	0.5	-2.3
Cc1ccc2nc(C(C)(C)C)c(Cc3ccccc3C(F)(F)F)n2c1	.	.	.	.	.	8.1
CCCOc1ccc(/C=N/Nc2ccccn2)cc1OC	-0.4	0.3	5.9	35.4*	3.1	-8.5
O=c1cc(/C=C/c2ccccc2)oc2ccccc12	.	-1.0	-7.0	31.7*	1.5	6.1
O=C(Nc1nc2c(s1)CCCC2=O)c1cnccn1	2.5	i	-4.7	32.0*	2.5	2.0
CCOCCCNC(=O)C(NC(=O)c1ccccc1O)c1ccc(Cl)cc1 (centres undefined)	-2.1	-0.2	1.3	10.1	-1.8	51.8*
c1ccc2c(c1)nc(Nc1ccc(N3CCCCC3)cc1)c1nncn12	-5.7	-0.5	-3.5	43.9*	-0.4	2.0
O=C(c1ccc(OC2CCN(CCO)CC2)cc1)N1CCCC1	.	i	4.7	-12.4	-1.2	2.1
CC(C)c1cc2cc3ccc(=O)oc3cc2o1	-1.8	-7.7	-2.5	11.2	0.9	17.1
COc1cc(OC)c2c(C)c(Cl)c(=O)oc2c1	-0.6	i	1.1	16.4	2.3	123.6*
COc1ccc(/C=C/C(=O)Nc2ccc(C)c(S(=O)(=O)N3CCOCC3)c2)cc1	.	-0.1	-46.9	32.7*	.	1.6
COc1ccc(-c2c(-c3ccc(OC)c(F)c3)c3ccccc3n2C)cc1	.	1.3	-3.5	15.5	5.8	37.4*
Cn1c(=O)c2cc(NC(=O)CC(C)(C)C)ccc2n1-c1ccccc1F	.	-4.5	.	5.6	.	173.7*
COCCNC(=O)C1CCCN(Cc2ccc(C)cc2)CC1 (centres undefined)	.	-0.2	.	4.9	.	-2.0
COc1cc(NC(=O)c2cccnc2SC)cc(OC)c1OC	-1.7	0.3	-0.3	-1.6	0.0	3.3
CCCCn1c(-c2ccccc2)nc2c(=O)n(C)c(=O)[nH]c21	1.7	-0.5	4.6	5.0	-1.1	195.5*
O=C(O)COc1ccc(/C=N/NC(=O)c2cccc3ccccc23)cc1	0.3	-1.7	-4.4	16.4	-0.4	-2.0
C#CCN1C=CC(=O)[C@@H](OC(=O)Nc2ccc(Cl)cc2)[C@H]1c1ccccc1Br	.	i	.	19.8	.	-1.9
CN1OC[C@@H]2CN(C(=S)NCCc3ccccc3)[C@H](c3ccccc3Br)C[C@@H]21	.	.	.	.	.	0.4
C=CCc1c(O)c(CC)cc2c(C)cc(=O)oc12	-100.1	-2.2	4.0	10.6	-0.3	+
O=C(/C=C/c1ccccc1)Nc1nc(-c2ccncc2)cs1	.	-0.2	-76.5	37.8*	0.0	0.0
O=C1N/C(=N/N=C/c2ccc(O)cc2)SC1Cc1ccccc1 (centres undefined)	-3.4	i	-25.7	62.0*	2.2	-5.0
CCOC(=O)N1CCC(Nc2nc3ccccc3nc2NS(=O)(=O)c2ccc(Cl)cc2)CC1	-3.0	i	-2.2	41.7*	1.0	5.3
Cc1cccn2c(=O)c3cc(C(=O)NCC4CCCO4)c(=N)n(Cc4cccnc4)c3nc12 (centres undefined)	.	i	2.8	12.7	-0.6	+
SMILES	RecA splice inh	Vc quorum ag	Rv3671c inh	GDH-TPI counter	Mtb UGM inh	Mtb FBA inh
Cn1c(=O)c2cc(NC(=O)CCc3cccnc3)ccc2n1Cc1cccc(C(F)(F)F)c1	.	i	.	5.4	.	141.1*
O=C(O)c1ccc(N/N=C/c2ccc(C(F)(F)F)cc2)cc1	10.0	-0.4	1.7	25.9	0.9	-1.7
CCOc1cc(/C=C2/NC(=O)N(Cc3ccccc3F)C2=O)ccc1O	-5.0	-0.4	22.2	40.4*	-0.2	-1.6
CC1CCN(c2oc(-c3ccccc3Cl)nc2C#N)CC1	-1.7	0.6	3.4	27.4	0.3	19.7
CN(C)c1cccc(NC(=O)C2Cc3c(-c4cccnc4)ccnc3O2)c1 (centres undefined)	.	0.3	.	-10.7	.	-1.9
COc1cccc(Cn2nc3c4cc(F)ccc4n(Cc4ccc(F)cc4)cc-3c2=O)c1	-1.9	-0.6	-2.1	-3.2	0.5	1.2
O=c1cc(CCc2ccccc2)oc2cccc(O)c12	.	-0.4	.	10.8	.	4.6
